# Measurements taken from publication PMC9911399, “Two distinct binding modes provide the RNA-binding protein RbFox with extraordinary sequence specificity”.
# Positions count from the first letter of the chain named. In all, about 16,000 sequences were measured (“ka relative to ugcaugu”: median about 0.0091, highest 2% from about 0.032 on). For the sample, the highest values were picked, then their nearest neighbours and some sequences at random.
# T1: RBFOX1 RRM (Homo sapiens, UniProt Q9NWB1 109-208)
# T1 sequence: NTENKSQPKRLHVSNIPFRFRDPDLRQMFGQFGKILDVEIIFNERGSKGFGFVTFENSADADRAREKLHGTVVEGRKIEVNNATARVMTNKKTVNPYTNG
# B1: AGCCGGG (DNA:RNA)
# RNA: GGGAGACCGGAAUUCAGAUUGUCCAGCCGGGUUAAAUCCCGUCGUAGCCACCA
# DNA 1: CAATCTGAATTCCGGTCTCCC
# DNA 2: TGGTGGCTACGACGGGATT
# B2: GUUCCGG (DNA:RNA)
# RNA: B1 RNA with A25G, G26U, C27U, G29C
# DNA 1: CAATCTGAATTCCGGTCTCCC
# DNA 2: TGGTGGCTACGACGGGATT
# B3: UUCCAAA (DNA:RNA)
# RNA: B1 RNA with A25U, G26U, G29A, G30A, G31A
# DNA 1: CAATCTGAATTCCGGTCTCCC
# DNA 2: TGGTGGCTACGACGGGATT
# B4: GACAUUG (DNA:RNA)
# RNA: B1 RNA with A25G, G26A, C28A, G29U, G30U
# DNA 1: CAATCTGAATTCCGGTCTCCC
# DNA 2: TGGTGGCTACGACGGGATT
# B5: GCUAGUA (DNA:RNA)
# RNA: B1 RNA with A25G, G26C, C27U, C28A, G30U, G31A
# DNA 1: CAATCTGAATTCCGGTCTCCC
# DNA 2: TGGTGGCTACGACGGGATT
# B6: GCAAACC (DNA:RNA)
# RNA: GGGAGACCGGAAUUCAGAUUGUCCGCAAACCUUAAAUCCCGUCGUAGCCACCA
# DNA 1: CAATCTGAATTCCGGTCTCCC
# DNA 2: TGGTGGCTACGACGGGATT
# B7: GCGUGGG (DNA:RNA)
# RNA: B1 RNA with A25G, G26C, C27G, C28U
# DNA 1: CAATCTGAATTCCGGTCTCCC
# DNA 2: TGGTGGCTACGACGGGATT
# B8: AGAAUCG (DNA:RNA)
# RNA: B1 RNA with C27A, C28A, G29U, G30C
# DNA 1: CAATCTGAATTCCGGTCTCCC
# DNA 2: TGGTGGCTACGACGGGATT
# B9: AAGCGGU (DNA:RNA)
# RNA: B1 RNA with G26A, C27G, G31U
# DNA 1: CAATCTGAATTCCGGTCTCCC
# DNA 2: TGGTGGCTACGACGGGATT
# B10: AAAGAAG (DNA:RNA)
# RNA: B1 RNA with G26A, C27A, C28G, G29A, G30A
# DNA 1: CAATCTGAATTCCGGTCTCCC
# DNA 2: TGGTGGCTACGACGGGATT
# B11: GUCCCGC (DNA:RNA)
# RNA: B1 RNA with A25G, G26U, G29C, G31C
# DNA 1: CAATCTGAATTCCGGTCTCCC
# DNA 2: TGGTGGCTACGACGGGATT
# B12: GCUUCUG (DNA:RNA)
# RNA: B6 RNA with A27U, A28U, A29C, C30U, C31G
# DNA 1: CAATCTGAATTCCGGTCTCCC
# DNA 2: TGGTGGCTACGACGGGATT
# B13: GCUUGUG (DNA:RNA)
# RNA: B1 RNA with A25G, G26C, C27U, C28U, G30U
# DNA 1: CAATCTGAATTCCGGTCTCCC
# DNA 2: TGGTGGCTACGACGGGATT
# B14: GCUUCCG (DNA:RNA)
# RNA: B6 RNA with A27U, A28U, A29C, C31G
# DNA 1: CAATCTGAATTCCGGTCTCCC
# DNA 2: TGGTGGCTACGACGGGATT
# B15: GCGCUUC (DNA:RNA)
# RNA: B6 RNA with A27G, A28C, A29U, C30U
# DNA 1: CAATCTGAATTCCGGTCTCCC
# DNA 2: TGGTGGCTACGACGGGATT
# B16: CGUCCGC (DNA:RNA)
# RNA: B1 RNA with A25C, C27U, G29C, G31C
# DNA 1: CAATCTGAATTCCGGTCTCCC
# DNA 2: TGGTGGCTACGACGGGATT
# B17: ACUGUGU (DNA:RNA)
# RNA: B1 RNA with G26C, C27U, C28G, G29U, G31U
# DNA 1: CAATCTGAATTCCGGTCTCCC
# DNA 2: TGGTGGCTACGACGGGATT
# B18: ACCCUUU (DNA:RNA)
# RNA: B1 RNA with G26C, G29U, G30U, G31U
# DNA 1: CAATCTGAATTCCGGTCTCCC
# DNA 2: TGGTGGCTACGACGGGATT
# B19: GACAGCA (DNA:RNA)
# RNA: B6 RNA with C26A, A27C, A29G, C31A
# DNA 1: CAATCTGAATTCCGGTCTCCC
# DNA 2: TGGTGGCTACGACGGGATT
# B20: GUGAAUA (DNA:RNA)
# RNA: B6 RNA with C26U, A27G, C30U, C31A
# DNA 1: CAATCTGAATTCCGGTCTCCC
# DNA 2: TGGTGGCTACGACGGGATT
# B21: UGGGGAG (DNA:RNA)
# RNA: B1 RNA with A25U, C27G, C28G, G30A
# DNA 1: CAATCTGAATTCCGGTCTCCC
# DNA 2: TGGTGGCTACGACGGGATT
# B22: UGGGGUG (DNA:RNA)
# RNA: B1 RNA with A25U, C27G, C28G, G30U
# DNA 1: CAATCTGAATTCCGGTCTCCC
# DNA 2: TGGTGGCTACGACGGGATT
# B23: UGGGGAA (DNA:RNA)
# RNA: B1 RNA with A25U, C27G, C28G, G30A, G31A
# DNA 1: CAATCTGAATTCCGGTCTCCC
# DNA 2: TGGTGGCTACGACGGGATT
# B24: CUGGAAG (DNA:RNA)
# RNA: B1 RNA with A25C, G26U, C27G, C28G, G29A, G30A
# DNA 1: CAATCTGAATTCCGGTCTCCC
# DNA 2: TGGTGGCTACGACGGGATT
# B25: UGGGAGU (DNA:RNA)
# RNA: B1 RNA with A25U, C27G, C28G, G29A, G31U
# DNA 1: CAATCTGAATTCCGGTCTCCC
# DNA 2: TGGTGGCTACGACGGGATT
# B26: UGGGUGU (DNA:RNA)
# RNA: B1 RNA with A25U, C27G, C28G, G29U, G31U
# DNA 1: CAATCTGAATTCCGGTCTCCC
# DNA 2: TGGTGGCTACGACGGGATT
# B27: UGGAAGU (DNA:RNA)
# RNA: B1 RNA with A25U, C27G, C28A, G29A, G31U
# DNA 1: CAATCTGAATTCCGGTCTCCC
# DNA 2: TGGTGGCTACGACGGGATT
# B28: UGGAGUU (DNA:RNA)
# RNA: B1 RNA with A25U, C27G, C28A, G30U, G31U
# DNA 1: CAATCTGAATTCCGGTCTCCC
# DNA 2: TGGTGGCTACGACGGGATT
# B29: CUGGUGU (DNA:RNA)
# RNA: B1 RNA with A25C, G26U, C27G, C28G, G29U, G31U
# DNA 1: CAATCTGAATTCCGGTCTCCC
# DNA 2: TGGTGGCTACGACGGGATT
# B30: UGGUGUU (DNA:RNA)
# RNA: B1 RNA with A25U, C27G, C28U, G30U, G31U
# DNA 1: CAATCTGAATTCCGGTCTCCC
# DNA 2: TGGTGGCTACGACGGGATT
# B31: UGGUGGG (DNA:RNA)
# RNA: B1 RNA with A25U, C27G, C28U
# DNA 1: CAATCTGAATTCCGGTCTCCC
# DNA 2: TGGTGGCTACGACGGGATT
# B32: UGGGAAG (DNA:RNA)
# RNA: B1 RNA with A25U, C27G, C28G, G29A, G30A
# DNA 1: CAATCTGAATTCCGGTCTCCC
# DNA 2: TGGTGGCTACGACGGGATT
# Molecular target: T1, RBFOX1 RRM
# Assay: EMSA; HiTS-Eq, 1 nM pool, 10 min; buffer printed only for the single-RNA assays: 10 mM Tris pH 7.5, 150 mM NaCl, 3.4 mM EDTA, 0.001% NP-40, 30 C
# Conditions: tags: His6 N-terminal (pET28a); label: 5' 32P
# Outline: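 Purified RbFox RRM, wild type or mutant, was incubated for 10 min in 50 µL with 1 nM of a 5′-radiolabelled RNA pool carrying 7 randomized nucleotides, whose flanks were annealed to DNA oligonucleotides, over a series of increasing protein concentrations. Unbound RNA was resolved on 8% native PAGE, cut out, reverse-transcribed, barcoded by PCR and sequenced on an Illumina HiSeq 2500. Relative association constants were derived from changes in read counts for each RNA species versus the control reaction and normalised to the cognate motif.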
row,Binder,binding signal
1,B1,0.0115 KA relative to UGCAUGU
2,B2,0.0142 KA relative to UGCAUGU
3,B3,0.00275 KA relative to UGCAUGU
4,B4,0.0146 KA relative to UGCAUGU
5,B5,0.0137 KA relative to UGCAUGU
6,B6,0.00398 KA relative to UGCAUGU
7,B7,0.0174 KA relative to UGCAUGU
8,B8,0.00981 KA relative to UGCAUGU
9,B9,0.00838 KA relative to UGCAUGU
10,B10,0.00539 KA relative to UGCAUGU
11,B11,0.0018 KA relative to UGCAUGU
12,B12,0.0318 KA relative to UGCAUGU
13,B13,0.0418 KA relative to UGCAUGU
14,B14,0.0121 KA relative to UGCAUGU
15,B15,0.0175 KA relative to UGCAUGU
16,B16,0.00928 KA relative to UGCAUGU

row,Binder,binding signal
1,B17,0.016 KA relative to UGCAUGU
2,B18,0.00524 KA relative to UGCAUGU
3,B19,0.0143 KA relative to UGCAUGU
4,B20,0.00781 KA relative to UGCAUGU
5,B21,0.0199 KA relative to UGCAUGU
6,B22,0.0422 KA relative to UGCAUGU
7,B23,0.0174 KA relative to UGCAUGU
8,B24,0.0188 KA relative to UGCAUGU
9,B25,0.0357 KA relative to UGCAUGU
10,B26,0.0478 KA relative to UGCAUGU
11,B27,0.0205 KA relative to UGCAUGU
12,B28,0.0241 KA relative to UGCAUGU
13,B29,0.0254 KA relative to UGCAUGU
14,B30,0.0267 KA relative to UGCAUGU
15,B31,0.0153 KA relative to UGCAUGU
16,B32,0.0374 KA relative to UGCAUGU
